Data on nine compounds can be found in PubChem BioAssay (NCI).

Compounds without any hit were thinned out: in the full panel of roughly 79,000, 15% have a hit. Unmarked numbers belong to inactive results. Active and inactive are the calls of the source. Cut-off read from the data, not from the text of the source: active = growth inhibition above about 70%; inactive = the rest.

Assay [1] in a line: NCI Yeast Anticancer Drug Screen. Data for the rad50 strain (AID 155).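 Note: 0% = growth of vehicle-only cultures of the same strain.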 The following applies: S. cerevisiae rad50 strain growth inhibition, active compounds read high. A digest of the protocol: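 Readout: growth inhibition relative to vehicle-treated cultures. Compound exposure was carried out in a genetically defined yeast strain deficient in DNA damage repair.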
Assay [2] in a line: NCI Yeast Anticancer Drug Screen. Data for the mec2-1 strain (AID 157). Conditions: S. cerevisiae mec2-1 strain, active compounds read high. The method, boiled down: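 Vehicle-treated cultures served as reference for growth inhibition of compound-exposed mec2-1 yeast.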
Assay [3] is described as follows: NCI Yeast Anticancer Drug Screen. Data for the sgs1 mgt1 strain (AID 161).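 Note: 0% = growth of cultures given vehicle only.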 The following applies: S. cerevisiae sgs1 mgt1 strain, active compounds read high. The method, boiled down: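 Genetically altered yeast, compound exposure, growth inhibition relative to vehicle.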
Assay [4] can be described thus: NCI Yeast Anticancer Drug Screen. Data for the cln2 rad14 strain (AID 165).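 Note: 0% = growth equal to vehicle treated cultures.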 The following applies: S. cerevisiae cln2 rad14 strain, active compounds read high. The method, boiled down:
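Each compound was tested on cln2 rad14 yeast. Inhibition of growth was calculated against vehicle-exposed controls.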

A short description of assay [5]: NCI Yeast Anticancer Drug Screen. Data for the bub3 strain (AID 167). The following applies: S. cerevisiae bub3 mutant strain, active compounds read high. The method, boiled down:
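Readout: yeast growth inhibition, expressed relative to vehicle-only wells. The test organism is a mutant strain from a panel with lesions in DNA repair or checkpoint genes.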

The nature of assay [6]: NCI Yeast Anticancer Drug Screen. Data for the mlh1 rad18 strain (AID 175). Conditions: S. cerevisiae mlh1 rad18 strain growth inhibition, active compounds read high. The method, boiled down:
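Vehicle-treated cultures served as the reference for growth inhibition in a yeast strain carrying DNA damage repair alterations exposed to each compound.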

[7] abbreviates: at 5.0 µM (retest, dose inferred, filed as 0.5).
Where [8] appears, read: at 50.0 µM (retest, dose inferred, filed as 5.0).

In the case of `Cc1c2ccccc2c(CSC(=N)N)c2ccccc12`, the growth inhibition in assay [1] (setting [7]) was 47%; in assay [1] (setting [8]), 99% (active); in assay [1] (at 50.0 µM), 99.5% (active); in assay [2] (setting [7]), 22%; in assay [2] (setting [8]) it was 99% (active); in assay [2] (at 50.0 µM), 99.7% (active). Further, the growth inhibition in assay [3] (setting [7]) is 9%; in assay [3] (setting [8]), 98% (active); in assay [3] (at 50.0 µM), 99.5% (active); in assay [4] (setting [7]), 26%; in assay [4] (setting [8]), 99% (active); in assay [4] (at 50.0 µM), 99.5% (active). Also, the growth inhibition in assay [5] (setting [7]) is 7%; in assay [5] (setting [8]), 99% (active); in assay [5] (at 50.0 µM), 99.4% (active); in assay [6] (setting [7]), 30%; in assay [6] (setting [8]), 99% (active); in assay [6] (at 50.0 µM) it was 99.7% (active).

On to `CC(=O)c1c(C)n(C)c2c1nnc1ccccc12`, for which the growth inhibition was 53% in assay [1] (setting [7]); 81% (active) in assay [1] (setting [8]); 92.3% (active) in assay [1] (at 50.0 µM); 17% in assay [2] (setting [7]); 50% in assay [2] (setting [8]); 36.9% in assay [2] (at 50.0 µM). Also, the growth inhibition in assay [3] (setting [7]) is 6%; in assay [3] (setting [8]) it was -2%; in assay [3] (at 50.0 µM), 22%; in assay [4] (setting [7]) it was 9%; in assay [4] (setting [8]) it was 31%; in assay [4] (at 50.0 µM) it was 59.4%. The growth inhibition in assay [5] (setting [7]) is 11%; in assay [5] (setting [8]) it was 48%; in assay [5] (at 50.0 µM) it was 27.1%; in assay [6] (setting [7]), 19%; in assay [6] (setting [8]), 56%; in assay [6] (at 50.0 µM) it was 68.4%.

For the compound `COc1cccnc1/C=N/NC(N)=S`, the growth inhibition is -4% in assay [1] (setting [7]); 58% in assay [1] (setting [8]); 69.5% in assay [1] (at 50.0 µM); -4% in assay [2] (setting [7]); 59% in assay [2] (setting [8]); 69.9% in assay [2] (at 50.0 µM). The growth inhibition is -4% in assay [3] (setting [7]); 63% in assay [3] (setting [8]); 73.9% (active) in assay [3] (at 50.0 µM); -6% in assay [4] (setting [7]); 19% in assay [4] (setting [8]); 48.5% in assay [4] (at 50.0 µM). Also, the growth inhibition was 0% in assay [5] (setting [7]); 60% in assay [5] (setting [8]); 75.5% (active) in assay [5] (at 50.0 µM); -5% in assay [6] (setting [7]); 70% (active) in assay [6] (setting [8]); 71.9% (active) in assay [6] (at 50.0 µM).

In the case of `CCN(CC)c1ccc(SC#N)cc1`, the growth inhibition in assay [1] (setting [7]) was 1%; in assay [1] (setting [8]) it was 93% (active); in assay [1] (at 50.0 µM), 91.2% (active); in assay [2] (setting [7]), -39%; in assay [2] (setting [8]), 94% (active); in assay [2] (at 50.0 µM) it was 95.1% (active). For the same compound, the growth inhibition in assay [3] (setting [7]) is 0%; in assay [3] (setting [8]), 95% (active); in assay [3] (at 50.0 µM) it was 58%; in assay [4] (setting [7]), -3%; in assay [4] (setting [8]) it was 88% (active); in assay [4] (at 50.0 µM) it was 90.2% (active). The growth inhibition in assay [5] (setting [7]) is 10%; in assay [5] (setting [8]), 96% (active); in assay [5] (at 50.0 µM), 97.5% (active); in assay [6] (setting [7]) it was -3%; in assay [6] (setting [8]) it was 95% (active); in assay [6] (at 50.0 µM), 93.6% (active).

For the compound `CC(C)CC(CC(C)C)OP(=O)(O)OC(CC(C)C)CC(C)C`, the growth inhibition was 7% in assay [1] (setting [7]); 76% (active) in assay [1] (setting [8]); 80.1% (active) in assay [1] (at 50.0 µM); 11% in assay [2] (setting [7]); 72% (active) in assay [2] (setting [8]); 82.5% (active) in assay [2] (at 50.0 µM). For the same compound, the growth inhibition in assay [3] (setting [7]) is 9%; in assay [3] (setting [8]), 71% (active); in assay [3] (at 50.0 µM), 77.2% (active); in assay [4] (setting [7]), 13%; in assay [4] (setting [8]) it was 78% (active); in assay [4] (at 50.0 µM), 85% (active). The growth inhibition in assay [5] (setting [7]) is 9%; in assay [5] (setting [8]) it was 78% (active); in assay [5] (at 50.0 µM), 70.5% (active); in assay [6] (setting [7]) it was 9%; in assay [6] (setting [8]), 82% (active); in assay [6] (at 50.0 µM) it was 79.3% (active).

In the case of `CCOc1c(Br)cc(Br)cc1/C=N/NS(=O)(=O)c1ccc(C)cc1`, the growth inhibition in assay [1] (setting [7]) was 41%; in assay [1] (setting [8]) it was 90% (active); in assay [1] (at 50.0 µM), 75.7% (active); in assay [2] (setting [7]), 26%; in assay [2] (setting [8]), 88% (active); in assay [2] (at 50.0 µM), 74.5% (active). Also, the growth inhibition was 38% in assay [3] (setting [7]); 90% (active) in assay [3] (setting [8]); 82.2% (active) in assay [3] (at 50.0 µM); 30% in assay [4] (setting [7]); 87% (active) in assay [4] (setting [8]); 82.6% (active) in assay [4] (at 50.0 µM). Also, the growth inhibition in assay [5] (setting [7]) was 45%; in assay [5] (setting [8]), 85% (active); in assay [5] (at 50.0 µM), 72.2% (active); in assay [6] (setting [7]) it was 48%; in assay [6] (setting [8]), 91% (active); in assay [6] (at 50.0 µM), 75% (active).

As to `CN(C)c1nc(N(C)C)oc(=[N+](C)C)n1`, the growth inhibition was -2% in assay [1] (setting [7]); -13% in assay [1] (setting [8]); 9.7% in assay [1] (at 50.0 µM); 3% in assay [2] (setting [7]); -8% in assay [2] (setting [8]); 9.35% in assay [2] (at 50.0 µM). Also, the growth inhibition in assay [3] (setting [7]) is 0%; in assay [3] (setting [8]), -9%; in assay [3] (at 50.0 µM) it was 7.8%; in assay [4] (setting [7]) it was 3%; in assay [4] (setting [8]) it was 1%; in assay [4] (at 50.0 µM), 57.3%. The growth inhibition in assay [5] (setting [7]) was 3%; in assay [5] (setting [8]), 15%; in assay [5] (at 50.0 µM), -7.45%; in assay [6] (setting [7]), 1%; in assay [6] (setting [8]), -13%; in assay [6] (at 50.0 µM), 30.4%.

In the case of `Cc1[nH]nc(-c2ccon2)c1N=O`, the growth inhibition is 12% in assay [1] (setting [7]); 61% in assay [1] (setting [8]); 68.7% in assay [1] (at 50.0 µM); -28% in assay [2] (setting [7]); 66% in assay [2] (setting [8]); 28.8% in assay [2] (at 50.0 µM). Moreover, the growth inhibition is 16% in assay [3] (setting [7]); 80% (active) in assay [3] (setting [8]); -1.75% in assay [3] (at 50.0 µM); 22% in assay [4] (setting [7]); 48% in assay [4] (setting [8]); 4.65% in assay [4] (at 50.0 µM). Also, the growth inhibition is 56% in assay [5] (setting [7]); 90% (active) in assay [5] (setting [8]); 78.7% (active) in assay [5] (at 50.0 µM); 64% in assay [6] (setting [7]); 93% (active) in assay [6] (setting [8]); 58.4% in assay [6] (at 50.0 µM).

Take `CCCCCCCN=C(N)c1ccc(C(=O)OCc2ccccc2)cc1`: the growth inhibition in assay [1] (setting [7]) is 1%; in assay [1] (setting [8]) it was 86% (active); in assay [1] (at 50.0 µM), 99.5% (active); in assay [2] (setting [7]), -12%; in assay [2] (setting [8]), 76% (active); in assay [2] (at 50.0 µM) it was 99.8% (active). Besides, the growth inhibition in assay [3] (setting [7]) was 5%; in assay [3] (setting [8]), 95% (active); in assay [3] (at 50.0 µM), 99.8% (active); in assay [4] (setting [7]) it was -2%; in assay [4] (setting [8]) it was 80% (active); in assay [4] (at 50.0 µM) it was 99.4% (active). In addition, the growth inhibition was 0% in assay [5] (setting [7]); 77% (active) in assay [5] (setting [8]); 99.4% (active) in assay [5] (at 50.0 µM); 6% in assay [6] (setting [7]); 94% (active) in assay [6] (setting [8]); 99.7% (active) in assay [6] (at 50.0 µM).
